# SMN2 splice up: SMN2 splice variant enhancement; HEK293 SMN2-luciferase splicing reporter, luminescence, 30-36 h; Potency, µM (doses to about 46.1 µM), without a hit: at the highest dose activity change, positive = activation, actives largely listed as activators; 210,000 compounds, 2.8% hits; also: % of control where 0% means no effect; nearly all actives have a fitted effect of over 55% in size
#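 qHTS luciferase splicing reporter: luminescence rises when SMN2 exon 7 is included in transfected HEK293 cells. Compound exposure lasted 30-36 h at 37C, with 4.5 mM final sodium butyrate as control, followed by a ONE-Glo read.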
# Rab9 prom act: activators of Rab9 promoter. Huh7 Rab9 promoter-luciferase reporter, luminescence, 24 h. Potency, µM (doses to about 9.22 µM), for inactives: at the top dose activation, negative = inhibition, actives largely listed as activators. 320,000 compounds, 2.8% hits. AID 485297; also: % of control where 0% means no effect; nearly all actives have a fitted effect of over 60% in size
#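 Measured in stably transfected Huh7 cells bearing a Rab9 promoter–luciferase construct: 24 h compound treatment at 37 °C, followed by luminescence detection.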
# FLuc modulator: inhibits or activates purified firefly luciferase, miR-21 counter-screen; 360,000 compounds, 6.9% hits; AID 588342; P08659; purified FLuc, Km substrates, luminescence inhibition; Potency, µM (series often up to 57.5 µM), for inactives: at the highest dose activity change, negative = inhibition, actives largely listed as inhibitors;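 also: plate controls were vehicle for no effect and reference inhibitor for full effect; nearly all actives have a fitted effect of over 55% in size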
# Target sequence (P08659 whole entry, looked up): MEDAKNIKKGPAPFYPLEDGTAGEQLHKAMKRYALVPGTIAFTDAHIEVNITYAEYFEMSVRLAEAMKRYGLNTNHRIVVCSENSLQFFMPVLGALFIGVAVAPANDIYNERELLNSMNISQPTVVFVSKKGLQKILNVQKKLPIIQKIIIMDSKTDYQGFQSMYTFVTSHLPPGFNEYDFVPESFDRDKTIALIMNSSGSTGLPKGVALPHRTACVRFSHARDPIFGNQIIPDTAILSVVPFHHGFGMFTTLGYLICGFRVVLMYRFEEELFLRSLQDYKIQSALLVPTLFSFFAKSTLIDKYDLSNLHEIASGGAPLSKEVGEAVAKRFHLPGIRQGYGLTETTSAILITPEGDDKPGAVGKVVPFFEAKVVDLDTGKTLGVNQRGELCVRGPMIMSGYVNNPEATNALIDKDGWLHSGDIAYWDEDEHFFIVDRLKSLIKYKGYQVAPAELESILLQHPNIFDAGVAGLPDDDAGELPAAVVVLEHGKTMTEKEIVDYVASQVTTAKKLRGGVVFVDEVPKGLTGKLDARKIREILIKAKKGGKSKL
#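 Purified P. pyralis luciferase (10nM final) with 10uM D-luciferin and 10uM ATP (Km levels) in 50mM Tris acetate pH 7.5, 10mM Mg acetate, 0.01% Tween-20, 0.05% BSA; qHTS 6-point titration, ~60 µM downward; luminescence read.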
# Luc counter: Kinase-Glo luciferase inhibition (counter-screen) | Q27757 | Kinase-Glo luciferase, ATP luminescence, 8 min | Potency, µM (highest dose often 38.3 µM), for the others: top-dose activity change, negative = inhibition, usual class: inhibitors | 200,000 compounds, 0.28% hits | AID 1379; also: % is scaled to controls: 0 for no effect and ±100 for the full control effect; nearly all actives have a fitted effect of over 60% in size
#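 Light output from Kinase-Glo luciferase with luciferin and 10 uM ATP in 50 mM imidazole pH 7.2, KCl, MgCl2, Tween 20, BSA; compound pin-delivered, 8-min ambient incubation, then luminescence read.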
# NPC1 promoter act: NPC1 promoter activation | Huh7 NPC1 promoter luciferase reporter, 24 h | Potency, µM (top dose mostly 9.22 µM), without a hit: at the top dose activation, usual class: activators | 320,000 compounds, 2.4% hits; also: % of control where 0% means no effect; nearly all actives have a fitted effect of over 60% in size
#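 Stable NPC1-promoter luciferase Huh7 line; cpd (DMSO) 24 h, 37 °C, 5% CO2; Amplite luciferase reagent 10 min RT; luminescence readout. qHTS format.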
# ELG1 genotoxic: genotoxicity induction in ELG1-luciferase HEK293T cells; HEK293T ELG1-luciferase reporter, luminescence, 16 h; AID 504466; Potency, µM (titrated, usually from 46 µM), without a hit: at the highest dose activity change, positive = activation, actives largely listed as activators; 330,000 compounds, 1.3% hits; also: % of control where 0% means no effect; nearly all actives have a fitted effect of over 60% in size
#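 Quantitative HTS format in 1536-well plates. HEK293T ELG1-luciferase reporter cells receive test compound and are incubated 16 hr at 37 °C, 5% CO2; ONE-Glo added, 30 min room temperature, then luminescence read.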
# The depositor's hits bear a star; u = inconclusive; x = no result given; [ ] = remark or other dose. Only some compounds are listed: those with a hit (about 7.5% of all), similar ones and a draw of the others. Calls follow the shape of the dose curve; as a rule, active = well fitted curve in the direction sought with a large enough effect; inconclusive = small, poorly fitted or top-dose-only effect, or another doubt; inactive = no such curve, though single readings can be large; an effect the other way counts as inactive or inconclusive. Potency is read from the fitted curve at half-maximal effect.
SMILES,SMN2 splice up,Rab9 prom act,FLuc modulator,Luc counter,NPC1 promoter act,ELG1 genotoxic
COc1ccccc1OC(C)C(=O)N1CCN(CCc2ccccn2)CC1 (stereo unspecified),x,x,-0.4%,x,x,x
CC(=O)Nc1sc(NC(=O)c2ccc(C)cc2)nc1-c1cccs1,11.2µM*,-7.0%,-14.3%,2.3%,-2.9%,7.2%
Cc1ccn2c(NC3CCCC3)c(-c3cccs3)nc2c1,9.0%,u,19µM*,-13.1%,15.7%,-3.4%
O=C(COC(=O)c1cccs1)NC1CCCC1,x,-4.0%,u,x,-3.3%,6.7%
Cc1cccc(NC(=O)/C(C#N)=C/c2ccccc2Cl)n1,x,-2.8%,6.01µM*,x,-0.3%,1.1%
Cc1ccc(Cn2cc(CCC(=O)NC3CCCCC3)c3ccccc32)cc1,x,x,-10.6%,x,x,x
Cc1c(C(=O)Nc2cccc(C(F)(F)F)c2)oc2ccc3c(c12)C(=O)CC(C)(C)O3,x,x,3.38µM*,x,x,x
O=C(Nc1cccnc1)c1ccc2ccccc2c1O,x,2µM*,2.13µM*,x,2.51µM*,u
CC(=O)Nc1ccc(O)c(-c2nc3ccccc3s2)c1,29.5%,u,u,0.4%,20.1%,u
Cc1ccc(S(=O)(=O)Oc2ccc(C)cc2/C=N/N=C2\NC(=O)C(C)S2)cc1 (stereo unspecified),-7.8%,u,9.53µM*,-0.8%,11.1%,u
COC(=O)Cc1c(C)c2ccc(OC(C)C)cc2oc1=O,x,3.16µM*,15.1µM*,x,u,18.0%
O=C(Nc1nc2cc3c(cc2s1)OCCO3)c1ccco1,x,0.794µM*,0.107µM*,x,u,u
COc1ccc(NC(=O)c2ccc(C)cc2)c(OC)c1,17.8µM*,u,5.36µM*,-2.3%,u,u
Cc1cc(C)cc(-n2ccnc2SCC(=O)Nc2ccc(C)cc2C)c1,x,x,-18.2%,x,x,x
O=C1CCCC/C1=C\Nc1ccc(C(=O)O)c(O)c1,x,u,10.7µM*,x,29.0%,16.3%
COc1ccc(C2C(=O)N(C3CCCCCC3)CC(=O)N2CCc2ccc(OC)c(OC)c2)cc1 (stereo unspecified),x,x,-1.1%,x,x,x
Fc1cccc(F)c1/C=C/c1ccc2ccccc2n1,x,3.98µM*,0.269µM*,x,u,0.581µM*
COc1cc(/C=N\NC(=O)c2cccnc2)ccc1OC(=O)c1ccccc1Cl,x,2.9%,10.7µM*,x,-0.8%,13.8%
C/C(=N\NC(=O)C1CC1)c1ccc(NC(=O)c2ccc(Br)o2)cc1,22.3%,12.1%[1.84 µM],-3.7%,-7.9%,u,u
O=C(Cc1ccc(F)cc1)NC1CC(=O)N(c2ccccc2)C1 (stereo unspecified),x,x,-3.5%,x,x,x
Cc1cc(=O)[nH]c2nnc(SCc3cccc(F)c3)n12,x,x,-12.5%,x,x,x
CC(=O)Nc1ccc(-c2csc(NC(=O)C3CC(=O)N(c4ccc5c(c4)OCCO5)C3)n2)cc1 (stereo unspecified),x,2.1%,-16.8%,x,-0.8%,-6.2%
CCOc1ccc(CCNC(=O)c2ccc(CS(=O)Cc3cccc(Cl)c3)o2)cc1 (stereo unspecified),x,-1.0%,16.9µM*,x,-4.4%,-4.4%
Cc1ccc(Cn2ccn(Cc3ccc(C)cc3)c(=O)c2=O)cc1,x,x,1.8%,x,x,x
O=C(c1cc(-c2ccc(O)cc2)on1)N1CCCC1,x,0.398µM*,6.01µM*,x,0.447µM*,4.61µM*
SMILES,SMN2 splice up,Rab9 prom act,FLuc modulator,Luc counter,NPC1 promoter act,ELG1 genotoxic
Cc1ccn2cc(-c3ccc(NC(=O)c4ccco4)cc3)nc2c1,4.47µM*,1.41µM*,3.38µM*,-12.6%,3.16µM*,u
Cc1ccc2c(c1)sc(-c1ccc(N(C)C)cc1)[n+]2C,x,-38.6%,12µM*,x,-31.3%,1.9%
COc1ccc(OC)c(NC(=O)CSc2nc3ccccc3c(=O)n2CCNC(C)=O)c1,-4.5%,-2.4%,-0.8%,1.5%,-2.3%,-0.4%
CC(C)(C)c1ccc(OCc2nc3ccccc3n2CCOc2ccccc2)cc1,-34.9%,x,-4.7%,x,x,x
COc1cc(-c2nnc(CSc3nnc(N)s3)o2)cc(OC)c1OC,19.8%,-2.2%,1.5%,1.3%,-1.6%,7.3%
CC(=O)c1cccc(NC(=O)NC2CCCCC2)c1,12.8%,-5.1%,u,12.4%,2.7%,1.3%
COc1ccc(NC(=O)CCc2c(C)nn(-c3ccc(N4CCCC4)nn3)c2C)cc1Cl,x,x,21.3µM*,x,x,x
COc1ccc(S(=O)(=O)Nc2ccc(-c3ccc(N4CCCC4)nn3)cc2)cc1C,x,2.2%,-3.4%,x,0.6%,1.9%
O=C(CCN1C(=O)/C(=C/c2cccs2)SC1=S)Nc1ccc(C(=O)O)c(O)c1,x,-0.6%,16.9µM*,x,-1.8%,1.9%
Cc1c(Cl)cccc1NC(=O)N1CCC(CN2CCOCC2)CC1,x,x,0.1%,x,x,x
COC(=O)c1sc(NC(=S)NC(=O)c2ccccc2F)nc1C,-15.5%,1µM*,8.49µM*,-3.9%,u,u
Cc1cc(C(=O)CSc2nnc(-c3ccccc3F)o2)c(C)n1Cc1cccs1,-29.6%,-5.7%,u,-5.2%,-2.6%,0.6%
O=C(CSCc1ccc(Cl)cc1)Nc1ccc2c(c1)OCCO2,-14.6%,9.7%,23.9µM*,-8.4%,19.4%,13.0%
CCn1c(CCc2ccccc2)nc2ccccc21,x,15.3%,16.9µM*,x,15.4%,4.3%
CCOc1ccc(N2CC(c3nc4ccccc4n3CCCOc3ccccc3OC)CC2=O)cc1 (stereo unspecified),4.0%,x,u,x,x,x

# Screening data from PubChem BioAssay.
